Screening results (PubChem BioAssay)
Shown are actives, neighbours in structure and some others; about 13% of the full set was active somewhere.
USP30 inh: human USP30 deubiquitinase inhibition | Q70CQ3 | purified USP30, Ub-rhodamine cleavage fluorescence | inhibition, % at 25 µM | 47,000 tested, 5.3% active
USP28 inh: blocks human USP28 ubiquitin-rhodamine cleavage. 47,000 tested, 3% active. inhibition, % at 25 µM. AID 1645857. Q96RU2. purified USP28, Ub-rhodamine cleavage fluorescence, 30 min
USP17 inh: blocks human USP17 ubiquitin-rhodamine cleavage; A8MUK1; 47,000 tested, 6.5% active; inhibition, % at 50 µM; purified USP17, Ub-rhodamine cleavage fluorescence, 3 h
USP8 inh: blocks human USP8 ubiquitin-rhodamine cleavage; P40818; purified USP8, Ub-rhodamine cleavage fluorescence, 30 min; inhibition, % at 20 µM; 47,000 tested, 4.2% active; AID 1645853
Target sequence (P40818 whole entry, looked up): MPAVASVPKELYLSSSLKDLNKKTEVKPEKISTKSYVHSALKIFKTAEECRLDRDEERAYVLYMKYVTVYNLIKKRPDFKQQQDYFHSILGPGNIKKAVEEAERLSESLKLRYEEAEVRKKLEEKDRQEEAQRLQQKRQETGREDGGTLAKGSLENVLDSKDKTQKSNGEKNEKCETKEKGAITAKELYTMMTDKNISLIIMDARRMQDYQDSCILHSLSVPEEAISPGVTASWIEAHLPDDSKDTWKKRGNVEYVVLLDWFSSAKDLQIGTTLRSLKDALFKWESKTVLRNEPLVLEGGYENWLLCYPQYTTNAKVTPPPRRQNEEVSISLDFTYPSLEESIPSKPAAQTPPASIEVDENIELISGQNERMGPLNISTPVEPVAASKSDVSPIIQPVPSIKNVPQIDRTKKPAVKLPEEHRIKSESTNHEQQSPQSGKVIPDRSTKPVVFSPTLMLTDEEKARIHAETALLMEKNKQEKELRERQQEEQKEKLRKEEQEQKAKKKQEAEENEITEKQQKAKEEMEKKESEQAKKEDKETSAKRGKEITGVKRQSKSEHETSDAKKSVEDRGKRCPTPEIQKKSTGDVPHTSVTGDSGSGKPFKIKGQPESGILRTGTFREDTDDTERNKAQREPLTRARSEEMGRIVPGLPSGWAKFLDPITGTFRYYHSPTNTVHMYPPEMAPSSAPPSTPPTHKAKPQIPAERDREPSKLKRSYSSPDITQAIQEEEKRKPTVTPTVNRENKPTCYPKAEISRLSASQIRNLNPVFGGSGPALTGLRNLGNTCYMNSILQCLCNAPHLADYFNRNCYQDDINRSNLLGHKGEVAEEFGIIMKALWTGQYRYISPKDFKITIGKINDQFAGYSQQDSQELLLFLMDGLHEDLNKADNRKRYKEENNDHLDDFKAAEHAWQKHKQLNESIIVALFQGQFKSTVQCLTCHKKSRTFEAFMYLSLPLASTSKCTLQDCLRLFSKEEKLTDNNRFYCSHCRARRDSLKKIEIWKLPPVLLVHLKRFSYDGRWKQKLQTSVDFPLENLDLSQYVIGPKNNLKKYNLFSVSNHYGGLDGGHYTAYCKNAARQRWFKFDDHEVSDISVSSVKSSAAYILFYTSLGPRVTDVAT
Numbers stand for hits. Rule as the data show it: active = inhibition above about 30%; inactive = the rest.

Screening Cc1ccc(CS(=O)Cc2ccc(C(=O)NCc3ccc4c(c3)OCO4)o2)cc1 (configuration not stated) returned USP30 inh inactive, USP28 inh inactive, USP17 inh inactive and USP8 inh inactive.
`O=C(Cc1cccnc1)N[C@@H]1CC[C@@H](Oc2ccccc2)[C@@H](O)[C@@H]1O` gave USP30 inh inactive, USP28 inh inactive, USP17 inh 31 and USP8 inh 73.
`Cc1cc(=O)n(CC(=O)Nc2ccccc2)c(-c2ccc(F)cc2)n1` gave USP30 inh inactive, USP28 inh inactive, USP17 inh inactive and USP8 inh inactive.
CCc1ccccc1N1CC(c2nnc(NC(=O)Cc3ccc(C)cc3)s2)CC1=O (configuration not stated) was read as USP30 inh inactive, USP28 inh inactive, USP17 inh 37 and USP8 inh inactive.
`Cc1ccc(S(=O)(=O)N2CCCCC2)cc1NC(=O)c1ccc(C#N)cc1` gave USP30 inh inactive, USP28 inh inactive, USP17 inh inactive and USP8 inh inactive.
O=C(Cc1coc2cc3c(cc12)CCC3)NC(Cc1ccccc1)c1nc2ccccc2[nH]1 (configuration not stated) was read as USP30 inh inactive, USP28 inh inactive, USP17 inh 47 and USP8 inh 66.
`O=C(Nc1ccccc1F)c1sccc1Oc1ccc([N+](=O)[O-])cc1F` gave USP30 inh 40, USP28 inh inactive, USP17 inh 45 and USP8 inh 87.
For COC(=O)c1oc2c(c1C)C(=O)CC(c1ccc(F)cc1)C2 (configuration not stated) the results were USP30 inh inactive, USP28 inh inactive, USP17 inh inactive and USP8 inh inactive.
Screening O=c1ccc(-c2noc(/C=C/c3ccc4c(c3)OCO4)n2)c[nH]1 returned USP30 inh inactive, USP28 inh inactive, USP17 inh 47.1 and USP8 inh inactive.
For Cc1cc2cc(CNS(=O)(=O)N(C)C)ccc2[nH]1 the results were USP30 inh inactive, USP28 inh inactive, USP17 inh inactive and USP8 inh inactive.
`COc1cccc(NC(=O)c2cc(CN3CCCC3)on2)c1` gave USP30 inh inactive, USP28 inh inactive, USP17 inh inactive and USP8 inh inactive.
`CN(C(=O)c1ccc(C(=O)c2ccccc2)cc1)c1nnc(C23CC4CC(CC(C4)C2)C3)s1` gave USP30 inh 33, USP28 inh inactive, USP17 inh inactive and USP8 inh inactive.
`CCN(CC)c1ccc(NC(=O)C2=CCN(S(=O)(=O)c3ccc(F)cc3)CC2)c(C)c1` gave USP30 inh inactive, USP28 inh 35.4, USP17 inh inactive and USP8 inh inactive.
For Cc1nn(C)cc1S(=O)(=O)N1CCC(O)(CN2CCCC2)C1 (configuration not stated) the results were USP30 inh inactive, USP28 inh inactive, USP17 inh inactive and USP8 inh inactive.
Screening Cc1nnc(NC(=O)C(=O)c2cc(C)n(-c3ccc(Cl)cc3)c2C)s1 returned USP30 inh inactive, USP28 inh inactive, USP17 inh 43 and USP8 inh 41.
For Cc1cc2c(cc1C)NC(CC(=O)Nc1ccc(O)cc1)C(=O)N2 (configuration not stated) the results were USP30 inh inactive, USP28 inh inactive, USP17 inh 64 and USP8 inh 81.
For COc1ccc(CNC(=O)CN2C(=O)c3cccc4cccc2c34)cc1 the results were USP30 inh inactive, USP28 inh inactive, USP17 inh 46 and USP8 inh inactive.
Screening Cc1cccc(N2C(=O)/C(=C\c3ccc(N4CCOCC4)s3)c3ccccc3C2=O)c1 returned USP30 inh inactive, USP28 inh inactive, USP17 inh 42 and USP8 inh 41.
`O=c1[nH]c2ccc(S(=O)(=O)Nc3ccc(O)c4ccccc34)cc2[nH]1` gave USP30 inh inactive, USP28 inh inactive, USP17 inh 62.8 and USP8 inh 95.3.
CC(C)N(C(=O)Cn1c(=O)[nH]c2ccccc21)c1ccccc1 was read as USP30 inh inactive, USP28 inh inactive, USP17 inh 58 and USP8 inh inactive.
COc1ccc(CNc2nn3c(-c4ccncc4)cnc3s2)cc1 was read as USP30 inh 85.5, USP28 inh 69.8, USP17 inh 34.0 and USP8 inh inactive.
For Cc1ccc2c(c1)c(=O)c(C(=O)c1ccccc1)cn2CC(=O)Nc1ccc2c(c1)OCO2 the results were USP30 inh inactive, USP28 inh inactive, USP17 inh inactive and USP8 inh 71.
NC(=O)c1ccccc1OCC(=O)N1CCc2ccccc21 was read as USP30 inh 76.3, USP28 inh 51.4, USP17 inh 62.3 and USP8 inh inactive.
`COc1ccc(C(CNC(=O)Cn2cnc3ccccc3c2=O)N(C)C)cc1` (configuration not stated) gave USP30 inh inactive, USP28 inh inactive, USP17 inh inactive and USP8 inh inactive.
Screening Cc1cc(NC(=O)CSc2ncc(-c3cccc([N+](=O)[O-])c3)n2-c2cccc(Cl)c2)no1 returned USP30 inh inactive, USP28 inh inactive, USP17 inh inactive and USP8 inh 55.
CC(C)c1cc(C(=O)N2CCCC2c2cc(C(C)C)on2)on1 (configuration not stated) was read as USP30 inh inactive, USP28 inh inactive, USP17 inh inactive and USP8 inh inactive.
`O=C(Nc1ccc(-n2ccc(C(F)(F)F)n2)cc1)Nc1ccc2c(c1)CCO2` gave USP30 inh 32.2, USP28 inh 40.7, USP17 inh inactive and USP8 inh inactive.
`Cc1ccc(C)c(NC(=O)c2ccc(N3C(=O)C(C)CS3(=O)=O)cc2Cl)c1` (configuration not stated) gave USP30 inh inactive, USP28 inh inactive, USP17 inh inactive and USP8 inh inactive.
CC(=O)c1ccccc1NC(=O)Cc1ccc(-c2ccccc2)cc1 was read as USP30 inh inactive, USP28 inh inactive, USP17 inh inactive and USP8 inh inactive.
`c1csc(-c2nc(NC3CCCCC3)c3ccccc3n2)c1` gave USP30 inh inactive, USP28 inh inactive, USP17 inh inactive and USP8 inh inactive.
Screening O=C1CCN(C(=O)c2ccccc2F)c2ccccc2N1 returned USP30 inh inactive, USP28 inh inactive, USP17 inh inactive and USP8 inh inactive.
For O=S(=O)(c1ccc(F)cc1)N1CCCC1c1cncc(-n2ccnc2)n1 (configuration not stated) the results were USP30 inh inactive, USP28 inh inactive, USP17 inh inactive and USP8 inh inactive.
For CC(NC(=O)c1cnc(-c2ccccc2)nc1-c1ccncc1)c1ccccn1 (configuration not stated) the results were USP30 inh inactive, USP28 inh inactive, USP17 inh inactive and USP8 inh inactive.
For COc1cccc(NC(=O)CSc2nnc(-c3ccc(OC)c(OC)c3)c(-c3ccc(OC)c(OC)c3)n2)c1 the results were USP30 inh inactive, USP28 inh inactive, USP17 inh inactive and USP8 inh inactive.
Screening Cn1cc(C2CCCN2C(=O)c2cc(C3CC3)n(C(C)(C)C)n2)cn1 (configuration not stated) returned USP30 inh inactive, USP28 inh inactive and USP8 inh inactive.
